# Screening data as filed in PubChem.
# Sampled rows, rich in hits. Any-hit rate of the full collection: about 0.69%.
# PKM2 activator: increases activity of human pyruvate kinase M2 | P14618 | purified PKM2, Kinase-Glo ATP luminescence, activation; response scale: 0% is enzyme alone, no compound | Potency, µM (titrated, usually from 57.5 µM), without a hit: at the highest dose activation, most hits filed as activators | 260,000 compounds, 0.34% hits | AID 1631; note: potency is the fitted concentration of half-maximal effect; % is set by controls: 0 for no effect and ±100 for the full control effect; nearly all actives have a fitted effect of over 55% in size
# Target sequence (P14618 whole entry, looked up): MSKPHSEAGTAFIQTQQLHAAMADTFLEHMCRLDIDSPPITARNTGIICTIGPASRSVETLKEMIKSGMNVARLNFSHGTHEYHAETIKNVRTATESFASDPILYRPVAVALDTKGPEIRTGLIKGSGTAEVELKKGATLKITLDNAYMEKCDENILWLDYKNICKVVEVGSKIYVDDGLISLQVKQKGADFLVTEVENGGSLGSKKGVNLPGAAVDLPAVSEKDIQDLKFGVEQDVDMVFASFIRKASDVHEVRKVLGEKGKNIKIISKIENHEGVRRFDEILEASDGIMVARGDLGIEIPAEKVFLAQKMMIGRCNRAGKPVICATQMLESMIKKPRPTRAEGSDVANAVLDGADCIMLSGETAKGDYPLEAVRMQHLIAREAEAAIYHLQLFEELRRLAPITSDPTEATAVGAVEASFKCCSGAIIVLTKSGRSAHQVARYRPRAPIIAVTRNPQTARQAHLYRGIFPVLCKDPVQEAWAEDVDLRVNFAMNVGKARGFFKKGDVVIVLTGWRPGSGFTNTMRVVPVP
#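 hPK-M2, >95% pure; 0.1 mM ADP / 0.5 mM PEP final; imidazole pH7.2 buffer w/ 7 mM MgCl2, 50 mM KCl; 1 h RT; Kinase-Glo lum. Intermediate enzyme activity for dual inhibitor/activator qHTS.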
# a7 integrin act: activates integrin-mediated alleviation for muscular dystrophy. alpha7betagal myoblasts, beta-gal FDG fluorescence, 48 h. Potency, µM (top dose mostly 38.3 µM), for inactives: at the top dose activation, usual class: activators. 350,000 compounds, 0.064% hits. AID 624291;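 note: potency is the fitted concentration of half-maximal effect; 100% = response of the positive control SU9516; nearly all actives have a fitted effect of over 60% in size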
#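 Alpha7betagal+/- myoblasts (passage 13) were plated 16-24 hr, then exposed to compounds (1:260 dilution of DMSO stock) for 48 hours at 37C. After MPER lysis, β-galactosidase reporter activity was read as FDG fluorescence (ex 480/em 540) after 30 minutes.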
# TCR activator: activates T cell receptor signaling; AID 504894; Potency, µM (doses to about 9.22 µM), for inactives: at the highest dose activation of IL-2 secretion, usual class: activators; primary human leukocytes, anti-CD3, IL-2 HTRF, 48 h; 330,000 tested, under 10 active; note: % of control where 0% means no effect
#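 IL-2 produced over 48 hr by a-CD3 bead-stimulated primary human leukocytes exposed to compounds was detected with a homogeneous time-resolved FRET immunoassay, 665nm acceptor signal after 320nm excitation.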
# IL-2 act: activators of IL-2; IL-2 activation reporter assay, cell-based qHTS; stimulated with anti-CD3/CD4/CD28 beads; in transgenic mouse T cells; activation, % (series mostly up to about 46 µM); 360,000 compounds, 0.065% hits; AID 652025; in the data active = activation above about 50%; inconclusive = mostly about 30% to 49%; note: 0% is about no effect
#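 Unstimulated transgenic mouse T cells, 750 per well, received compound and, after 60 minutes, anti-CD3/anti-CD4 bead plus anti-CD28 stimulation. EGFP and DsRed were quantified after 18 hours.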
# Tb PFK inh: blocks T. brucei phosphofructokinase; O15648; T. brucei PFK, ADP-Glo luminescence; Potency, µM (titrated, usually from 57.5 µM), for the others: at the highest dose activity, negative = inhibition, most hits filed as inhibitors; 330,000 compounds, 0.17% hits; AID 485367;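 note: potency is the fitted concentration of half-maximal effect; 0% = uninhibited 1x PFK enzyme wells and -100% = no-enzyme wells; nearly all actives have a fitted effect of over 60% in size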
#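 In TEA buffer at pH 8.0 with 5 mM MgCl2, enzyme (1.25 nM) converted F6P (0.5 mM) and ATP (0.1 mM) for 45 min at room temperature. ADP product was read by luciferase luminescence.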
# AT treatment: potential ataxia-telangiectasia treatment. 320,000 compounds, 0.19% hits. Potency, µM (top dose mostly 57.5 µM), without a hit: at the highest dose activation, usual class: activators. F2112 A-T fibroblasts, KAP-1 phosphorylation AlphaLISA; neocarzinostatin DNA damage 30 min before lysis; note: potency is the fitted concentration of half-maximal effect; % of control where 0% means no effect; nearly all actives have a fitted effect of over 45% in size
#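 hTERT-immortalized A-T patient fibroblasts (F2112), 500 cells/well in OPTI-MEM, 1% FBS, got compounds for 60 min, then NCS for 30 min at 37C. Lysates were then assayed for phospho-KAP-1 by AlphaLISA (anti-pKAP1 donor, anti-KAP1 acceptor beads), 6 hr at 25C.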
# * hit, by the source's call; u = inconclusive; x = no result given; [ ] = dose if it differs, or a comment. Unless noted, calls come from the whole dose curve; as a rule, active = well fitted curve in the direction sought with a large enough effect; inconclusive = small, poorly fitted or top-dose-only effect, or another doubt; inactive = no such curve, though single readings can be large; an effect the other way counts as inactive or inconclusive.
SMILES,PKM2 activator,a7 integrin act,TCR activator,IL-2 act,Tb PFK inh,AT treatment
COc1ccc([C@]23Cc4cc(C#N)ccc4C(O2)c2c(cc(C)n(-c4ccccc4)c2=O)O3)cc1,6.1%[11.5 µM],x,x,x,-17.7%[11.5 µM],-10.0%[11.5 µM]
CCCCc1nc2c(c3c1C[C@H](C)OC3)CN(S(=O)(=O)c1ccc(C#N)cc1)CC2,-1.0%[11.5 µM],x,x,x,x,x
CCC/C=C(\CCC)C(NC(=O)C(C)(C)C)c1ccc(C(=O)OC)cc1 (configuration not stated),-0.3%,x,x,x,x,x
CCOC(=O)c1c(-c2ccc(C)cc2)cn2ccccc12,1.2%,-4.9%,-0.2%,2.4,-0.9%,31.6µM*
COC(=O)C1=C(C(=O)OC)[C@@H]2Nc3ccccc3[C@@]23C[C@@H](C(=O)OC)N(S(=O)(=O)c2ccc(C#N)cc2)C3=N1,-5.0%[11.5 µM],x,x,x,x,x
COc1cc(/C=C2/C(=N)N3C(=NC2=O)SN=C3S(C)(=O)=O)ccc1OC(=O)c1ccco1,x,-10.8%,-3.7%,8.7,0.1%,-8.3%
COc1ccc(NC(=O)N2CCc3nc(-c4ccc(OC)cc4C)c4c(c3C2)CO[C@@H](c2ccccc2)C4)cc1,-0.2%[11.5 µM],x,x,x,x,x
CCS(=O)(=O)Nc1ccc(C2=NN(C(=O)c3ccco3)C(c3cccc(F)c3)C2)cc1 (configuration not stated),u,-7.8%,-9.7%,-2.1,-5.1%,3.6%
COc1cc2c3nnc(-c4ccccc4)c-3cn(Cc3ccccc3F)c2cc1OC,11.2%,-30.5%,1.9%,175.6*,-4.3%,3.6%
CCOC(=O)c1c(-c2cccs2)csc1NC(=O)c1ccncc1,-3.2%,-12.8%,3.3%,0.3,1.6%,1.8%
Oc1ccc(-n2cccc2/C=N/n2cnnc2)cc1,1.4%,7.3%,2.6%,-3.6,-0.6%,4.2%
Cc1ccccc1-c1cc(=O)c2c(O)cccc2o1,5.6%,12.1%,-4.5%,-0.1,4.3%,39.8µM*
COc1cc(OC)c(OC)cc1/C=C1\Oc2cc(OCC(=O)N3Cc4ccccc4C[C@H]3C(=O)O)ccc2C1=O,-15.7%,-11.6%,-18.2%,6.6,12µM*,1.9%
Cc1nc(NC2CCCCC2)c2nc(-c3ccccc3)n(C(C)CN(C)C)c2n1 (configuration not stated),7.1%,x,x,x,x,x
O=C(O)/C=C/c1cn(Cc2ccccc2Cl)nc1-c1ccccc1,1.8%,14.7%,-6.4%,-1.7,3.1%,10µM*
CCN(CC)c1ccc(/C=C(/C#N)c2nc3ccc(C)cc3[nH]2)c(OC(C)C)c1,-4.1%,-19.1%,-0.2%,218.5*,-2.1%,-10.7%
O=C1CC(c2ccc(OCCCCCOc3ccc(C4CC(=O)NC4=O)cc3)cc2)C(=O)N1 (configuration not stated),14.1µM*,-11.4%,-2.0%,-1.8,-0.6%,8.3%
CCS(=O)(=O)Nc1ccc(C2=NN(C(=O)c3ccco3)C(c3ccc(C)cc3)C2)cc1 (configuration not stated),7.94µM*,14.2%,0.0%,-4.0,4.2%,15.4%
Cc1cccc(-n2nnnc2SCC(=O)Nc2cccc(S(N)(=O)=O)c2)c1,5.01µM*,2.8%,-4.9%,1.0,0.0%,-2.2%
COc1cc(CN2CCNC(=O)C2CC(=O)N2CCCO2)cc(OC)c1 (configuration not stated),14.1µM*,-4.8%,6.9%,-0.4,1.3%,-2.3%
Cc1ccc(C2CC(c3ccc(NS(C)(=O)=O)cc3)=NN2C(=O)c2ccco2)cc1 (configuration not stated),u,-6.7%,-2.1%[46.1 µM],-2.3,-1.5%,2.2%
O=C(Cc1ccc2c(c1)OCCO2)N1CCN(S(=O)(=O)c2cccc(Cl)c2Cl)CC1,2.82µM*,4.9%,-1.7%[46.1 µM],0.5,-0.8%,-4.2%
COc1ccc(/C=C(\NC(=O)c2ccc(OC)cc2)C(=O)Nc2ccc(C(=O)O)cc2)cc1,x,13.5%,7.7%,0.3,0.1%,25.7%
Cc1ccc(NC(=O)c2cc(N3C(=O)C=CC3=O)ccc2Cl)cc1C,3.98µM*,-48.0%,1.6%[46.1 µM],-4.1,-14.0%,-4.4%
CCCN(CCC)CC(O)CN(c1ccccc1)S(=O)(=O)c1ccc(C)cc1 (configuration not stated),1.9%,0.0%,3.8%,-1.8,0.1%,x
SMILES,PKM2 activator,a7 integrin act,TCR activator,IL-2 act,Tb PFK inh,AT treatment
CCCCc1cc2c(cn1)C(=O)C(C)(OC(C)=O)C(=O)C2 (configuration not stated),-0.2%[11.5 µM],x,x,x,x,x
Cc1cc(C)n(-c2nc(NCCN(C)C)c3c4c(sc3n2)CCCC4)n1,-23.2%,-60.3%,6.3%,-0.8,0.0%,39.8µM*
COc1ccc(-n2c(=S)[nH]c3ccccc3c2=S)cc1,x,-18.3%,1.3%,-3.4,-7.7%,2.82µM*
CCC1=C2CC[C@H]3C(=O)N(CC)C(=O)[C@H]3[C@H]2[C@@]2(Cc3ccccc3)C(=NCC3CC3)OC(=O)N2C1=O,-9.0%,x,x,x,x,x
COc1ccc(Cn2c(=O)[nH]c3cc(C(=O)N4CCN(Cc5ccccc5)CC4)ccc3c2=O)cc1,12.6µM*,-13.9%,2.7%,0.4,-3.3%,5.2%
COc1ccc(-c2nnc(SCc3ccccc3F)o2)cc1OC,-0.3%,11.6%,3.2%,1.6,3.7%,-7.1%
C[C@H]1C2=C3C(CC[C@H]4C(OCc5ccc(F)cc5C(F)(F)F)OC[C@](C)([C@@H]34)N(C(=O)OC(C)(C)C)C2)C(CO)C1CO (some centres not stated),0.0%,x,x,x,x,x
Cc1ccc(SSc2cc(C)ccc2N)c(N)c1,x,10.7%,4.2%,-0.4,21.3µM*,-14.7%
O=C(Cc1ccc2c(c1)OCCO2)N1CCN(S(=O)(=O)c2cccs2)CC1,10.9%,9.3%,0.3%,-3.8,7.6%,8.7%
COc1ccc(N(C)C(=O)Nc2ccc3nsnc3c2)cc1,-20.7%,u,-2.7%,-1.8,-3.7%,1.3%
CNC(=O)c1ccc(-c2sc3nc(N4CCOCC4)c4c(c3c2N)CC(C)(C)OC4)o1,12.2%,31.5%,-25.5%,-1.4,-2.5%,4.47µM*
COc1ccc(C2=NN(c3ccc(C(=O)O)cc3)C(c3ccc(OC)c(OC)c3)C2)cc1 (configuration not stated),x,41.9%,7.7%,-0.5,-2.3%,28.2µM*
COc1cc2c3nnc(-c4ccc(F)cc4)c-3cn(Cc3ccccc3F)c2cc1OC,-9.2%,0.0%,3.0%,87.3*,3.2%,-0.1%
c1ccc(CSc2ncnc3ccccc23)cc1,23.2%,29.4%,-6.4%,-0.9,-2.7%,11.8%
O=C(Nc1ccc(F)cc1)N(CCCN1CCOCC1)Cc1cc2cc3c(cc2[nH]c1=O)OCCO3,9.3%,-4.5%,-0.2%,-0.7,2.5%,14.1µM*
CCc1ccccc1NS(=O)(=O)c1cc2c(cc1C)n(C)c(=O)c(=O)n2C,3.98µM*,-14.2%,6.7%,-1.8,0.2%,u
CCOC(=O)C1CCCN(C(=O)CNS(=O)(=O)c2ccc(Br)s2)C1 (configuration not stated),-3.9%,2µM*,-7.0%[46.1 µM],0.8,1.1%,3.6%
